Drawing on the supplement of paper PMC6555819, this text covers PBM binding z-score for 40 sequences.

The test relates to VDR:RXRa (NR concentration 270 nM, RXRa partner concentration 90 nM). Kind of test: PBM binding z-score (relative to random genomic background probes); higher = stronger binding; sequences stand for … in GC…GCGATTGACAGCGTAGAATGAAGG
On the procedure: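 Protein-binding microarray (Agilent 4x180K custom design, double-stranded 60-nt probes: 5' GC cap, 34-nt variable region, 24-nt constant primer region; full probe sequence given). Purified or IVT nuclear receptor:RXRα heterodimers (3:1 NR:RXRα, mostly 270:90 nM) or homodimers were incubated for 1 h in PBS with 2% milk and no ligand, then detected with Alexa488 antibodies. Fluorescence from o1-orientation probes (~5 replicates averaged) was converted to z-scores against 500 random hg19 background probes. Variable regions are seed direct-repeat (DR0–DR5) sites, all their single-nucleotide variants and half-site ablations.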
As for GCTGCCAGGTCAGGTTGGTCAGCTAACGGGTACG, the PBM binding z-score was 1.03.
The sequence CGAACTAGGTCATTGACAGGGCAGTGAATAGTAA yielded a PBM binding z-score of 2.15.
CCTTACGGGTCACGAGGTGATAGCACGACGAGCG had a PBM binding z-score of 4.18.
Take ATATGTAGGTTATCAGGTCATTCAGTTTGCGCAT: the PBM binding z-score came out at 4.71.
Consider CTCGAAAGGTCGGTTGAGGTGAGTATACGGATAA, for which the PBM binding z-score came out at 2.14.
Under CTCGAAAGGTCGTGCGCAGGTGAGTATACCAAAC stands 3.64; under TGAATGAGGTTGTAAGATCAGGGAACGTTGCAAA, -0.0386.
Take GGAACGAGGGCATACGAGTTGATAGCATGGCGAT: the PBM binding z-score came to 2.73.
Turning to TTACTAAGGTGAGCTGAGGTCGTTGATCCAACTC, the PBM binding z-score was found to be 4.42.
The value for TCGAGTAGGTTAGTCGGGGTATTCAGCCAACATA was 0.453.
Under AGAATGAGGGTACCAAAGATCAGGGAAACGCTTG stands 0.0257; under CCTTACGGGTCACACCAGGTTATAGCATCGGAGT, 4.89.
As to CGTGCAAGGTCAAGGTCAGTGAAAGAGACTCGAA, the PBM binding z-score was determined as 4.83.
ACTAGCAGGCCAAGTTTGGGTTACTCAAACAAAG gave a PBM binding z-score of -0.254.
TAGCCTGGGTCAGATCGGGCCAGTATACGCTATA had a PBM binding z-score of 0.452.
CTCGAAAGGTCGTGATCAGGTGAGTATACCAAAC showed a PBM binding z-score of 3.22.
On to ATAATGAGGTTACCAAAGATCAGGGAAACGCTTG, for which the PBM binding z-score came out at 1.81.
CCTTACAGGTCACTGACAGGTTATAGCATTTGGA showed a PBM binding z-score of 3.8.
As to CTACCAACGTGAACAAGGTCGTTGATTACTATTC, the PBM binding z-score was determined as 2.05.
On to TCTGGTAGGTCAACGATGGTCAGCTAATCTGCTA, for which the PBM binding z-score was determined as 2.2.
Sequence CGTCCAAGGTCATAGGAGGTCAGTGATGACAGAT had a PBM binding z-score of 6.43.
Under ACTTACGGTTCAACGAGGTTATAGCACGCGTATA stands 7.06; under GTACCAAGGTGAATGGGTCGTTGATGAGTAGGCG, 1.06; under ATCGAAAGGTCGACGTGGTGAGTATACACCGTTT, 2.73.
Under CAAACTAGGTCAAGATCAAAGTCGGTTTGTGCCA stands 1.52.
For the sequence GGAACGAGGGCATTCGAGTTGATACCATGGCGAT, the PBM binding z-score turned out to be 3.67.
For ATCTCTAGGTAAGACTCAGTTCAGTGCAGAACGC, the PBM binding z-score came to 0.866.
On to AAGACAGGGTCATCGTAGGCCAGAGTACGCACAG, for which the PBM binding z-score was 5.14.
In turn, TCCTGTAGATCAATAGAGGTTAAGAAAGTGCGCT came in with a PBM binding z-score of 1.67.
In turn, TCATATAGGTAATACAGTTGAAAGTCGGCATCTA returned a PBM binding z-score of 1.63.
The value for TAGCTTAGGTCAGATCGGGCCAGTATACGCTATA was 0.872; that for CGTCAAAGTTCAAGGTAACATAACAGAAAGCAGC was 3.63; that for CAAACTAGGTCAAGAGGACAAAGTCCGCTTCCCG was 1.98.
TCTCGGAGGACTCGAAAGGTCAGAGCTCGACATC had a PBM binding z-score of 2.4.
ATATGAAGGTTAAGGGTCATTCAGGTTGGTTCGC had a PBM binding z-score of 6.02.
The sequence ATCTCTAGGTAAAGATAGTTTAGTGAATGCAAAT registered a PBM binding z-score of 0.322.
TTACCAAGCTGAAGGTCGTTGATCCCTCTGTAGA yielded a PBM binding z-score of 0.724.
GCTAGCAGGCCATTGGGGTCACTCAATGACGGGC displayed a PBM binding z-score of 6.04.
Take TAGCCTAGGTCAGATCGGGCCAGTATACGCTATA: the PBM binding z-score was determined as 0.518.
Turning to CCTACTGGGTCATCAGGTCATTGATATCAACGTT, the PBM binding z-score was 4.24.
